This passage reports growth inhibition results from PubChem BioAssay (NCI).

Each structure is given as a SMILES string. This is part of a sample that, as a whole, favours compounds with a hit. Of some 79,000 tested, about 15% had one in any assay. A number with no mark means an inactive call. Calls of active or inactive are those of the source. No stated cut-off is given here; in the data, active means growth inhibition above about 70%; inactive means the rest.

Assay [1] is described as follows: NCI Yeast Anticancer Drug Screen. Data for the rad50 strain (AID 155).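 Further: 0% = growth of vehicle-only cultures of the same strain.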 Conditions: S. cerevisiae rad50 strain growth inhibition; at 50.0 µM; hits give high values. Put shortly:
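Cells are treated with compound, grown, and their growth is then scored against vehicle-only cultures of the same repair-deficient yeast strain.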

A short description of assay [2]: NCI Yeast Anticancer Drug Screen. Data for the mec2-1 strain (AID 157). Conditions: S. cerevisiae mec2-1 strain, at 50.0 µM, hits give high values. Put shortly: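 Compounds were applied to mec2-1 yeast cells. Their growth was then compared with that of vehicle-treated cultures to give growth inhibition.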
Assay [3] in a line: NCI Yeast Anticancer Drug Screen. Data for the sgs1 mgt1 strain (AID 161).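 Further: 0% = growth of cultures given vehicle only.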 Conditions: S. cerevisiae sgs1 mgt1 strain, at 50.0 µM, hits give high values. Put shortly: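 Yeast cells carrying a defined DNA-repair defect were exposed to test compounds. Growth inhibition was measured relative to vehicle-treated controls.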
Assay [4] can be described thus: NCI Yeast Anticancer Drug Screen. Data for the cln2 rad14 strain (AID 165).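 Further: 0% = growth equal to vehicle treated cultures.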 Conditions: S. cerevisiae cln2 rad14 strain, at 50.0 µM, hits give high values. Put shortly: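 Strain: cln2 rad14 yeast, altered in cell cycle control and DNA damage repair. Read-out: growth inhibition vs vehicle.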
Assay [5] is described as follows: NCI Yeast Anticancer Drug Screen. Data for the bub3 strain (AID 167). Conditions: S. cerevisiae bub3 mutant strain, at 50.0 µM, hits give high values. Put shortly:
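Part of a panel of yeast mutants defective in DNA damage repair or cell cycle regulation. Each strain is grown with compound, and inhibition is calculated relative to solvent-treated cultures.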

The nature of assay [6]: NCI Yeast Anticancer Drug Screen. Data for the mlh1 rad18 strain (AID 175). Conditions: S. cerevisiae mlh1 rad18 strain growth inhibition; at 50.0 µM; hits give high values. Put shortly: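 A repair-deficient yeast strain is exposed to test compound, and growth is scored relative to vehicle-treated controls.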

Turning to `O=c1[nH]/c(=C/c2ccc3c(c2)OCO3)c(=O)[nH]/c1=C/c1ccc2c(c1)OCO2`, the growth inhibition is -24.2% in assay [1]; -20% in assay [2]; -22.8% in assay [3]; -13% in assay [4]; -34.4% in assay [5]; 20.2% in assay [6].
For the compound `CS(=O)(=O)c1cc(=O)[nH]c(=O)[nH]1`, the growth inhibition in assay [1] was 0.55%; in assay [2] it was 1.45%; in assay [3] it was 18.2%; in assay [4], 25.6%; in assay [5], -0.9%; in assay [6], 7.45%.
Regarding `NC(CCC(N)C(=O)c1ccccc1)C(=O)c1ccccc1` (stereo not given), the growth inhibition was -12.2% in assay [1]; -7.75% in assay [2]; 4.35% in assay [3]; 6.8% in assay [4]; -8.8% in assay [5]; 11.7% in assay [6].
Take `CCCCN(C)C(=O)C1=C(C)NC(C)=C(C(=O)N(C)CCCC)C1`: the growth inhibition in assay [1] is -1.45%; in assay [2], -26.4%; in assay [3] it was -12.2%; in assay [4], -20.3%; in assay [5], -16.2%; in assay [6], -58%.
In the case of `O=[N+]([O-])c1cccnc1Sc1nc2ccccc2[nH]1`, the growth inhibition in assay [1] was 20.2%; in assay [2], 17.9%; in assay [3], 25.5%; in assay [4], -20.5%; in assay [5], 21.8%; in assay [6] it was 6.2%.
With `Cc1c([N+](=O)[O-])cc(C(C)(C)C)c(OC(=O)CCl)c1[N+](=O)[O-]`, the growth inhibition in assay [1] is 99.5% (active); in assay [2], 99.7% (active); in assay [3] it was 99.6% (active); in assay [4], 99.2% (active); in assay [5], 99.4% (active); in assay [6], 99.5% (active).
Turning to `CC(C)(C#CCOC(=O)c1ccc([N+](=O)[O-])cc1)OC(=O)c1ccc([N+](=O)[O-])cc1`, the growth inhibition in assay [1] is 9.25%; in assay [2] it was -3.7%; in assay [3], 18.5%; in assay [4], 32.1%; in assay [5] it was 1.5%; in assay [6], 5.35%.
As for `Nc1ccc(S(=O)(=O)n2c(=O)oc3cc(Cl)ccc32)cc1`, the growth inhibition in assay [1] is 0.75%; in assay [2], 5.75%; in assay [3] it was 8.9%; in assay [4] it was -6.7%; in assay [5], 14.1%; in assay [6], 19.8%.
As to `C[n+]1c(/C=C/c2ccc3c(c2)OCO3)ccc2ccccc21`, the growth inhibition in assay [1] was 1.55%; in assay [2], -0.2%; in assay [3] it was 22%; in assay [4], 6%; in assay [5], 14.1%; in assay [6] it was 14.2%.
For `CC(C)CCOC(=O)c1ccccc1Cl`, the growth inhibition in assay [1] was 17.7%; in assay [2], 18.5%; in assay [3], 11.1%; in assay [4] it was 12.4%; in assay [5] it was 0.15%; in assay [6] it was -14.6%.
For `O=C(NCCCl)Nc1[nH]c(=O)ncc1Cl`, the growth inhibition in assay [1] was -12.2%; in assay [2], -13.2%; in assay [3], -16.5%; in assay [4] it was -30.6%; in assay [5] it was -12.4%; in assay [6] it was -3.15%.
With `CCCCOC(=O)CNC(=O)OC(C)(C)C`, the growth inhibition is -4.5% in assay [1]; 11.8% in assay [2]; -10.1% in assay [3]; -2.1% in assay [4]; -3.25% in assay [5]; -15.5% in assay [6].
With `CCCCC(C)(O)CCC` (stereo not given), the growth inhibition in assay [1] is 5.8%; in assay [2] it was -11.9%; in assay [3], 0.5%; in assay [4], 5.05%; in assay [5], 7.3%; in assay [6], -6.05%.
Regarding `N#CCCNC1CCCCC1`, the growth inhibition was 2.95% in assay [1]; 4% in assay [2]; 2.5% in assay [3]; -14.3% in assay [4]; 0.85% in assay [5]; -0.25% in assay [6].
For `S=P(c1ccccc1)(c1ccccc1)C(P(c1ccccc1)c1ccccc1)P(c1ccccc1)c1ccccc1`, the growth inhibition in assay [1] is 47.9%; in assay [2], 49.9%; in assay [3], 46.1%; in assay [4] it was 49.7%; in assay [5], 33.5%; in assay [6], 62%.
Regarding `COc1cccc2c1N=c1c(Cl)c3c(c(Cl)c1O2)=Nc1c(OC)cccc1O3`, the growth inhibition in assay [1] was -17.9%; in assay [2], -1.45%; in assay [3], -0.25%; in assay [4], -13.9%; in assay [5] it was -8.5%; in assay [6], -20.4%.
Turning to `CSCCC(NC(=O)OC(C)(C)C)C(=O)NCCNc1ccc(NCCNC(=O)C(CCSC)NC(=O)OC(C)(C)C)c2c1C(=O)c1ccccc1C2=O` (stereo not given), the growth inhibition in assay [1] was 19.4%; in assay [2], 7.9%; in assay [3] it was -24.2%; in assay [4] it was 3.85%; in assay [5], -9.5%; in assay [6], -43.3%.
As to `N#C/C(=C(\O)C(=O)O)c1ccc(-c2cccc3ccccc23)cc1`, the growth inhibition was 29.6% in assay [1]; 0.6% in assay [2]; -17.9% in assay [3]; 1.9% in assay [4]; 16.7% in assay [5]; 26.9% in assay [6].
Consider `O=S(=O)(c1ccc(OCCOc2ccc(S(=O)(=O)N3CCOCC3)cc2)cc1)N1CCOCC1`, for which the growth inhibition was 0.55% in assay [1]; 7.75% in assay [2]; 12.6% in assay [3]; -15.4% in assay [4]; 2.95% in assay [5]; -14% in assay [6].
As to `CCOC(=O)c1[nH]c(Cc2[nH]c(C(=O)OCC)c(CC)c2C)c(C)c1CC`, the growth inhibition in assay [1] was 7.8%; in assay [2], -1.1%; in assay [3], -4.75%; in assay [4] it was -3.65%; in assay [5], -4.7%; in assay [6], 24.2%.
